Each structure is given as a SMILES string. Where a name gives a salt, the structure may show the parent alone.

The assay concerns primary human hepatic stellate cells (donor 1). Kind of assay: PSMB2 reference mRNA level vs DMSO (fold); higher = more PSMB2 expression. To be noted: 48 h. The method, then:
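Secondary qRT-PCR screen in primary human HSCs (donor 1), 384-well plates, with compounds dispensed in quadruplicate and incubated for 48 h. Cells-to-CT lysates were used for multiplexed TaqMan qPCR of ACTA2 or COL1A1 with PSMB2 as reference. Fold changes versus DMSO come from a linear model (Ct_gene ~ Ct_PSMB2 + plate + chemical). A hit is defined as COL1A1 and ACTA2 FC <0.5 (FDR <0.05) with PSMB2 between 0.2 and 2.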
For the compound `CCCCCCCCCCCCC/C=C/[C@@H](O)[C@H](CO)N(C)C` [N,N-Dimethylsphingosine] (3.33333 µM), the “PSMB2 reference mRNA level” value is 0.511.
With `CC#CCOC(=O)c1c(C)nc2sc3c(c2c1N)CCC(O)C3` (stereo not given) (33.3333 µM), the “PSMB2 reference mRNA level” value was found to be 0.434.
The figure for `CC(C)NCCCn1c(Sc2cc3c(cc2I)OCO3)nc2c(N)ncnc21` (33.3333 µM) is 0.581; for `C[C@]12CC[C@H](O)CC1=CC[C@@H]1[C@@H]2CC[C@]2(C)C(n3cnc4ccccc43)=CC[C@@H]12` [Galeterone] (33.3333 µM) it is 0.0945; for `C[C@@H](Oc1cc(-c2cnn(C3CCNCC3)c2)cnc1N)c1c(Cl)ccc(F)c1Cl` (11.1 µM) it is 0.805.
Turning to `CNCCCC1c2ccccc2C=Cc2ccccc21` [Protryptyline hydrochloride] (22.2333 µM), the “PSMB2 reference mRNA level” value was 1.06.
Take `CN1CCN(C2=Cc3ccccc3Oc3ccc(Cl)cc32)CC1` (33.3333 µM): the “PSMB2 reference mRNA level” value turned out to be 0.977.
Regarding `COC(=O)C[C@](O)(CCCC(C)(C)O)C(=O)O[C@@H]1C(OC)=C[C@]23CCCN2CCc2cc4c(cc2[C@H]13)OCO4` [Homoharringtonine] (33.3333 µM), the “PSMB2 reference mRNA level” value came to 0.38.
The figure for `Cc1nc2ccc(-n3ncc(C(=O)c4cc5ccccc5[nH]4)c3N)cc2[nH]1` (33.3333 µM) is 0.324; for `CCCCc1oc2ccccc2c1C(=O)c1cc(I)c(OCCN(CC)CC)c(I)c1` (33.3333 µM) it is 0.537; for `CCc1cc2c(cc1CC)CC(NC[C@H](O)c1ccc(O)c3[nH]c(=O)ccc13)C2` [Indacaterol Maleate] (33.3333 µM) it is 0.728.
The figure for `C#C[C@]1(O)CC[C@H]2[C@@H]3CCC4=Cc5oncc5C[C@]4(C)[C@H]3CC[C@@]21C` [Danazol] (33.3333 µM) is 0.993.
`CNC(=O)[C@@H](Cc1ccccc1)N(C)C(=O)[C@@H](Cc1ccc2ccccc2c1)N(C)C(=O)/C=C/CC(C)(C)N` [Tabimorelin] (33.3333 µM): the “PSMB2 reference mRNA level” value stood at 1.83.
The same measure for `O=C(c1ccc(/C=C/c2n[nH]c3ccccc23)cc1)N1CCNCC1` (33.3333 µM): 0.0479; for `Cc1cnc(-c2cnc(NCCNc3ccc(C#N)cn3)nc2-c2ccc(Cl)cc2Cl)[nH]1` (33.3333 µM): 2.78.
The same measure for `C[C@H]1O[C@@H](O[C@H]2[C@@H](O)C[C@H](O[C@H]3[C@@H](O)C[C@H](O[C@H]4CC[C@@]5(C)[C@H](CC[C@@H]6[C@@H]5C[C@@H](O)[C@]5(C)[C@@H](C7=CC(=O)OC7)CC[C@]65O)C4)O[C@@H]3C)O[C@@H]2C)C[C@H](O)[C@@H]1O` [Digoxin] (33.3333 µM): 1.06.
The same measure for `Cc1ccc2c(c1)c1c3n2CCNC3CCC1` (stereo not given) [Pirlindole mesylate] (20.6667 µM): 0.807.
As to `CSc1ccc2c(c1)C(N1CCN(C)CC1)Cc1ccccc1S2` (stereo not given) [Methiothepin maleate] (33.3333 µM), the “PSMB2 reference mRNA level” value is 0.000808.
The figure for `CNc1nccc(-c2cccnc2Oc2cc(C(=O)Nc3cccc(C(F)(F)F)c3)ccc2C)n1` (33.3333 µM) is 0.887; for `O=C(Nc1cc(C(F)(F)F)cc(C(F)(F)F)c1)c1cc(Cl)ccc1O` (33.3333 µM) it is 1.2; for `Cn1cc(C2=C(c3ccc(Cl)cc3Cl)C(=O)NC2=O)c2ccccc21` (33.3333 µM) it is 0.517.
For `CCCSc1ccc2[nH]c(NC(=O)OC)nc2c1` [Albendazole] (33.3333 µM), the “PSMB2 reference mRNA level” value came to 1.65.
The same measure for `CCOC(=O)C1=C(COCCN)NC(C)=C(C(=O)OC)C1c1ccccc1Cl` (stereo not given) (33.3333 µM): 1.28.
The same measure for `CC(C)(C)c1cc(NC(=O)Nc2ccc(-c3cn4c(n3)sc3cc(OCCN5CCOCC5)ccc34)cc2)no1` [Quizartinib  (AC220)] (11.1 µM): 2.12; for `CC(C)c1cc(-c2n[nH]c(=O)n2-c2ccc3c(ccn3C)c2)c(O)cc1O` [Ganetespib (STA-9090)] (33.3333 µM): 0.415.
`COc1cc2ncn(-c3cc(OCc4ccccc4C(F)(F)F)c(C(N)=O)s3)c2cc1OC` (33.3333 µM): the “PSMB2 reference mRNA level” value stood at 1.6.
Consider `OCCN1CCN(CCCN2c3ccccc3Sc3ccc(C(F)(F)F)cc32)CC1` (33.3333 µM), for which the “PSMB2 reference mRNA level” value came to 0.145.
The figure for `COc1ccccc1OCCNCC(O)COc1cccc2[nH]c3ccccc3c12` (stereo not given) [Carvedilol] (33.3333 µM) is 2.15; for `C[C@@H](CN1CCC(n2c(=O)[nH]c3cc(Cl)ccc32)CC1)NC(=O)c1ccc2ccccc2c1` (33.3333 µM) it is 0.16; for `CC(/C=C/C(=O)NO)=C\[C@@H](C)C(=O)c1ccc(N(C)C)cc1` [Trichostatin A] (3.33333 µM) it is 1.36.
Take `COc1cc2nc(N3CCCN(C)CC3)nc(NC3CCN(Cc4ccccc4)CC3)c2cc1OC` (3.33333 µM): the “PSMB2 reference mRNA level” value worked out at 0.211.
With `CNCc1ccc(-c2cc(-c3nc(-c4ccc(S(=O)(=O)C(C)C)cc4)cnc3N)on2)cc1` (11.1 µM), the “PSMB2 reference mRNA level” value worked out at 0.118.
The same measure for `CN(C)C/C=C(/c1ccc(Br)cc1)c1cccnc1` [Zimelidine dihydrochloride] (11.1 µM): 0.28; for `Cc1ccc(NC(=O)c2ccc(CN3CCN(C)CC3)cc2)cc1Nc1nc(-c2cccnc2)cs1` [Masitinib (AB1010, Masivet)] (6.66667 µM): 0.679; for `CC[C@]1(O)C[C@@H]2CN(CCc3c([nH]c4ccccc34)[C@@](C(=O)OC)(c3cc4c(cc3OC)N(C)[C@H]3[C@@](O)(C(=O)OC)[C@H](OC(C)=O)[C@]5(CC)C=CCN6CC[C@]43[C@@H]65)C2)C1` [Vinblastine sulfate] (33.3333 µM): 0.0998.
For `Nc1ccc(C(=O)Nc2cccc(-c3nc(N4CCOCC4)c4oc5ncccc5c4n3)c2)cn1` (6.66667 µM), the “PSMB2 reference mRNA level” value came to 3.27.
The same measure for `NC1(c2ccc(-c3nc4ccn5c(=O)[nH]nc5c4cc3-c3ccccc3)cc2)CCC1` (11.1 µM): 3.72; for `CCN1CCC(n2cc(CNc3cc(Cl)c4ncc(C#N)c(Nc5ccc(F)c(Cl)c5)c4c3)nn2)CC1` (33.3333 µM): 0.0139; for `O=C1Nc2ccccc2/C1=C1/Nc2ccccc2C1=O` [Indirubin] (63.5333 µM): 1.03.
Take `O=S(=O)(NCCNC/C=C/c1ccc(Br)cc1)c1cccc2cnccc12` [H-89, Dihydrochloride] (11.1 µM): the “PSMB2 reference mRNA level” value was found to be 1.02.
